miR-21 reporter – qHTS Assay for Modulators of miRNAs and/orActivators of miR-21. Potency, µM (titrated, usually from 38.3 µM), for the others: at the top dose activity change, positive = activation, usual class: activators. HeLa miR-21 FLuc reporter, luciferase, 48 h. 340,000 tested, under 10 active;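 note: % of control where 0% means no effect; miR-21 action dims this reporter so a rising signal means less miR-21 action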
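Using DMEM plus 10% FBS, HeLa miR-21-FLuc cells are incubated with test compounds (final up to about 40uM) for 48 hours; firefly luciferase signal is then imaged following reagent-mediated lysis.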
TDP1 cell noCPT – qHTS for Inhibitors of human tyrosyl-DNA phosphodiesterase 1 (TDP1): qHTS in cells in absence of CPT; DT40 Tdp1-/- hTDP1 cells, no CPT, ATP luminescence, 48 h; Potency, µM (top dose mostly 46.2 µM), for inactives: at the top dose activity change, negative = growth inhibition, most hits filed as inhibitors; hit rate 15% among 420,000; AID 686978, 2013; note: potency is the fitted concentration of half-maximal effect; % is set by controls: 0 for no effect and ±100 for the full control effect; nearly all actives have a fitted effect of over 55% in size
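Growth kinetics read by CellTiter-Glo luminescence after ≥48 hr at 37 °C. Cells: DT40 Tdp1-/- stably carrying human TDP1, 400 per well, compound exposure in the absence of CPT (DMSO vehicle).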
uPA surface inh – qHTS for Inhibitors of Cell Surface uPA Generation | cell surface uPA generation assay, qHTS | Potency, µM (series often up to 38.3 µM), without a hit: at the top dose activity change, negative = inhibition, actives largely listed as inhibitors | hit rate 0.31% among 330,000; active = well fitted inhibition curve with a large enough effect; inconclusive = small, poorly fitted or top-dose-only effect; inactive = no such curve, though single readings can be large or run the other way; tested in mouse RAW 264.7 cells; note: potency is the fitted concentration of half-maximal effect; % is set by controls: 0 for no effect and ±100 for the full control effect; nearly all actives have a fitted effect of over 55% in size
DT40 TDP1 CPT – qHTS for Inhibitors of human tyrosyl-DNA phosphodiesterase 1 (TDP1): qHTS in cells in presence of CPT. chicken DT40 Tdp1-/-;hTDP1 cells + 20 nM CPT, ATP luminescence, 48 h. Potency, µM (series often up to 46.2 µM), for the others: top-dose activity change, negative = growth inhibition, most hits filed as inhibitors. hit rate 12% among 420,000; note: potency is the fitted concentration of half-maximal effect; % is set by controls: 0 for no effect and ±100 for the full control effect; nearly all actives have a fitted effect of over 55% in size
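Chicken DT40 Tdp1-/- cells complemented with human TDP1, 400 cells/well, exposed to compounds plus 20 nM camptothecin for at least 48 h at 37 C; viability read as ATP content by CellTiter-Glo luminescence.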
TDP1 block – qHTS Assay for Inhibitors of Tyrosyl-DNA Phosphodiesterase (TDP1) | hit rate 0.28% among 350,000 | Potency, µM (titrated, usually from 130 µM), for the others: top-dose activity change, negative = inhibition, most hits filed as inhibitors | Tyrosyl-DNA phosphodiesterase 1 (Homo sapiens), Q9NUW8 | recombinant TDP1, AlphaScreen DNA substrate cleavage; note: potency is the fitted concentration of half-maximal effect; % is set by controls: 0 for no effect and ±100 for the full control effect; nearly all actives have a fitted effect of over 40% in size
Target sequence (Q9NUW8 whole entry, looked up): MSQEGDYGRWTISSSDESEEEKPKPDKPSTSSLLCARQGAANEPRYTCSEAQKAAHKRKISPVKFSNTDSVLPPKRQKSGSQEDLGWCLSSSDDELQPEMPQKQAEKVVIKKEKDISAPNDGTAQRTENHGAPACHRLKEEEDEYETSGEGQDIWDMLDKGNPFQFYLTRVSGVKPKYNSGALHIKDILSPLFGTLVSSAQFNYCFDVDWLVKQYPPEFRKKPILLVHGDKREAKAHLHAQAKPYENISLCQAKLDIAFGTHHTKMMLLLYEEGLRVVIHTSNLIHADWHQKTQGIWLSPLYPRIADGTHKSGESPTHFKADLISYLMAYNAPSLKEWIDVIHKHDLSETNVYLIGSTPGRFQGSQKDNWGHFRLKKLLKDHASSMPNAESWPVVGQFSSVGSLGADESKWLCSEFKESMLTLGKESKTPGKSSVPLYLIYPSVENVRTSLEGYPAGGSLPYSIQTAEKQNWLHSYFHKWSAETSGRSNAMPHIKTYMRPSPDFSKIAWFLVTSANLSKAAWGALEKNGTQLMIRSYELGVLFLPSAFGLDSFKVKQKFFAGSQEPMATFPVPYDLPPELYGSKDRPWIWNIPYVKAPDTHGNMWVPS
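E. coli-derived human Tdp1, 1 nM final. Cpd preinc 15 min RT; substrate 15 nM final, 5 min RT; AS bead mix 10 ug/ml final, 10 min RT. Signal loss = tyrosine-FITC cleavage. No-enzyme wells = max signal.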
The depositor's hits bear a star; u = inconclusive; x = no result given; [ ] = remark or other dose. Most compounds without a hit are left out; they make up all but 16% or so of the library. Unless noted, calls come from the whole dose curve; as a rule, active = well fitted curve in the direction sought with a large enough effect; inconclusive = small, poorly fitted or top-dose-only effect, or another doubt; inactive = no such curve, though single readings can be large; an effect the other way counts as inactive or inconclusive.

SMILES | miR-21 reporter | TDP1 cell noCPT | uPA surface inh | DT40 TDP1 CPT | TDP1 block
COC(=O)C1=C(C)NC(C)=C(C(=O)OC)C1c1ccc(C)o1 | -2.2% | 3.8% | -1.5% | 21.3% | 4.2%
O=C(NCc1cccs1)c1ccc(CSc2nc3cccnc3n2Cc2ccccc2)cc1 | 0.4% | 14.6µM* | x | u | 6.2%
COc1cc2c(cc1OC)C(c1ccccc1)N(Cc1ccc(S(=O)(=O)NC(=O)c3ccco3)cc1)CC2 (stereo not drawn) | x | -17.0% | x | -1.8% | x
O=C(COc1ccc(S(=O)(=O)NC2CCCCC2)cc1)N1CCN(c2cccc(Cl)c2)CC1 | u | 16.4µM* | x | u | 9.1%
Cc1ccccc1NC(=O)Nc1ccc2c(c1)OCO2 | -41.1% | -16.8% | -3.0% | u | 1.5%[56.1 µM]
CCOC(=O)c1cc(C#N)c(N2CCN(C(=O)c3cccc(C(F)(F)F)c3)CC2)nc1C(F)(F)F | 23.3% | 14.6µM* | 0.5% | u | -1.2%
Cc1cc(-c2ccc(S(=O)(=O)Nc3ccc(C#N)cc3)s2)on1 | -3.2% | 17.5% | 2.8% | -28.4% | 2.3%
COc1ccc(Nc2ncc(C(=O)N3CCN(c4ccc(F)cc4)CC3)c3ccccc23)cc1 | u | 5.17µM* | -1.9% | 23.1µM* | 5.9%
CC(=O)NC(Cc1ccccc1)C(=O)N1CCN(C(=O)c2ccco2)CC1 (stereo not drawn) | -0.9% | 3.1% | x | -5.9% | -2.2%
CCC1CCCCN1c1cc(C)nc2cc(-c3cccc(C)c3)nn12 (stereo not drawn) | -0.7% | 13µM* | 5.4% | u | -2.3%
CCOc1ccc(NC(=O)COC(=O)CSCC(=O)Nc2ccc(C)cc2C)cc1 | x | 21.2% | 0.7% | -1.5% | 1.3%
Cc1ccc(Cl)cc1N1CCN(S(C)(=O)=O)CC1 | -1.4% | -16.0% | -3.2% | -18.2% | 0.0%
CCCCCCCCCCCCCCCCOCCOCCOCCOCCOCCOCCOCCOCCOCCOCCOCCOCCOCCOCCOCCOCCOCCOCCOCCOCCO | x | 7.5µM* | x | 23.7µM* | x
CCCCNC(=O)CCCCCn1c(=O)[nH]c2ccccc2c1=O | -9.3% | u | x | -28.2% | 7.0%
COc1ccc(NS(=O)(=O)c2cccc3cccnc23)cc1OC | 16.4% | u | -4.3% | u | x
COc1ccccc1CNc1cc(-c2ccccc2)nc2nncn12 | u | 16.4µM* | x | 23.1µM* | 4.7%
O=C(CSc1oc(-c2ccccc2)nc1S(=O)(=O)c1ccccc1)c1ccccc1 | 11.2% | 14.6µM* | x | 11.6µM* | 5.9%
COc1ccc(CN(C)C(C)C(=O)Nc2ccc(S(=O)(=O)N3CCCCC3)cc2)c(OC)c1 (stereo not drawn) | x | u | u | u | 1.5%
O=C(CCN1C(=O)/C(=C/c2ccccc2Cl)SC1=S)NCCc1ccc(O)cc1 | 1.5% | 9.2µM* | -15.2% | u | 5.1%
CCOc1cc(C(=O)NCCc2csc3nc(-c4ccccc4F)nn23)cc(OCC)c1OCC | 1.2% | u | x | 23.1µM* | -0.6%
CCCCCn1c(=O)[nH]c2cc(C(=O)N3CCN(Cc4ccc5c(c4)OCO5)CC3)ccc2c1=O | 24.6% | 10.3µM* | 0.0% | 4.61µM* | 3.9%
CCN(CC)c1cc(C)c2cc(NC(=O)CNC(C)=O)ccc2n1 | -10.6% | -12.2% | 3.1% | 32.3% | 3.8%
Cc1cc(NC(=O)c2cccs2)n(-c2nc3ccccc3[nH]2)n1 | 1.3% | 20.6µM* | -1.6% | u | 3.6%
COc1ccc(N2CCN(Cc3nc(N)nc(Nc4ccc(C)c(Cl)c4)n3)CC2)cc1 | 28.2% | 16.4µM* | x | 9.2µM* | 14.3%
COc1cc(/C=N/NC(=O)c2cccc([N+](=O)[O-])c2)ccc1O | 0.0% | 5.4% | 1.7% | 1.1% | -5.1%
SMILES | miR-21 reporter | TDP1 cell noCPT | uPA surface inh | DT40 TDP1 CPT | TDP1 block
CCn1cc(S(=O)(=O)Nc2cccnc2)cn1 | -1.1% | 18.0% | 0.1% | -1.0% | 2.9%[56.1 µM]
COCCCn1c(SCC(=O)NC(C)C)nnc1-c1ccccc1 | -3.1% | 23.1µM* | 2.5% | u | x
O=C(N/N=C/C(Cl)=C\c1ccccc1)c1ccco1 | -79.1% | 29.1µM* | -6.2% | -19.6% | 1.2%
CCCCN(CCCC)S(=O)(=O)c1ccc2oc(C(=O)NCc3ccccc3)c(C)c2c1 | 20.8% | 14.6µM* | x | 10.3µM* | -2.6%
CCOC(=O)C1CCCN(CC(=O)N2CCCc3c2c(=O)oc2ccc(OCc4ccccc4)cc32)C1 (stereo not drawn) | -1.7% | u | x | -8.9% | x
CCN=C1S/C(=C\c2cn(CC)c3ccccc23)C(=O)N1CC | -11.4% | 10.3µM* | -4.0% | 23.1µM* | 5.3%
CN1CCN(C(CNS(=O)(=O)c2ccc([N+](=O)[O-])cc2)c2ccc(F)cc2)CC1 (stereo not drawn) | x | -16.6% | -1.0% | u | -3.6%
COC(=O)c1ccccc1S(=O)(=O)N1CCC(C(=O)OCC(=O)c2ccccc2OC)CC1 | x | -13.3% | -1.7% | u | -9.3%
COc1cc(CNc2ncnc3c2ncn3[C@H]2CN(Cc3cccc4ccccc34)C[C@@H](CO)O2)cc(OC)c1OC | x | 23.1µM* | x | 18.4µM* | x
C=CCn1c(SCc2csc(-c3ccc(C)cc3)n2)nnc1-c1ccccc1OC | 23.0% | 18.4µM* | -7.6% | 11.6µM* | 5.5%
CCOc1ccc(C(=O)N2CCc3cc(OC)c(OC)cc3C2)cc1OCC | -3.8% | 29.1µM* | -0.1% | u | 5.1%
COc1ccc(C(=O)CC(c2ccccc2)S(=O)(=O)c2ccc(C)cc2)cc1 (stereo not drawn) | -4.4% | x | x | x | -1.1%
CC(C)(C)N1C(=O)[C@H]2[C@@H](c3ccc(Br)cc3)N3C(=O)N(c4cccc(Cl)c4)C(=O)[C@@]3(Cc3ccccc3)[C@H]2C1=O | x | 20.6µM* | 19.2% | u | -0.4%
O=C1C(=C2CCc3ccccc32)Cc2ccccc21 | x | u | -11.3% | u | x
CC(C)c1nc2ccccc2c2nnc(SCC(=O)NCc3ccco3)n12 | -1.4% | u | x | 16.4µM* | -2.1%
O=C(CCSc1ccccn1)c1ccccc1 | -3.1% | 2.59µM* | -0.3% | 2.31µM* | -3.8%
CCC1=Nc2cc(C(=O)NCCN3CCCC3)ccc2Sc2ccccc21 | -8.6% | u | -18.8% | u | 7.7%
O=C(C[n+]1ccc(/C=N/O)cc1)N(Cc1ccccc1)Cc1ccccc1 | 17.8% | -27.8% | -4.4% | -9.1% | 7.9%
COc1cc(OC)c2c(C)cc(=O)oc2c1C(CCN1CCOCC1)c1ccc2c(c1)OCO2 (stereo not drawn) | 8.3% | 20.6µM* | -3.8% | 18.4µM* | 4.7%
Cc1ccc(/C=N/NC(=S)NC(C)C)o1 | -16.5% | -4.1% | 3.7% | -10.0% | 6.6%
Cc1nn(-c2ccccc2C(F)(F)F)c(=O)c2noc(C)c12 | 4.2% | -16.3% | 4.0% | -24.7% | 0.0%
CCOC1=C2[C@H](c3ccc(C)cc3)N(S(=O)(=O)c3ccc(C)cc3)C[C@H]2n2c(=O)n(-c3ccccc3)c(=O)n2C1 | x | -9.9% | x | -5.1% | x

Screens deposited in PubChem BioAssay by National Center for Advancing Translational Sciences (NCATS).
